Measured values as given in PMC11024108.

Experiments:
[1] = biological target: Dolichyl-diphosphooligosaccharide--protein glycosyltransferase subunit STT3B (UniProt Q8TCJ2); assay: cross-linking mass spectrometry
[2] = biological target: Dolichyl-diphosphooligosaccharide--protein glycosyltransferase subunit 2 (UniProt P04844); assay: co-fractionation; co-fractionation; cross-linking mass spectrometry
[3] = biological target: Large ribosomal subunit protein bL12m (UniProt P52815); assay: cross-linking mass spectrometry
[4] = biological target: 3-hydroxyacyl-CoA dehydrogenase type-2 (UniProt Q99714); assay: cross-link between two proteins; cross-linking mass spectrometry
[5] = biological target: Complement component 1 Q subcomponent-binding protein, mitochondrial (UniProt Q07021); assay: as above
[6] = biological target: Methylcrotonoyl-CoA carboxylase beta chain, mitochondrial (UniProt Q9HCC0); assay: as above
[7] = biological target: Mitochondrial 10-formyltetrahydrofolate dehydrogenase (UniProt Q3SY69); assay: as above
[8] = biological target: Polyribonucleotide nucleotidyltransferase 1, mitochondrial (UniProt Q8TCS8); assay: as above
[9] = biological target: Pyrroline-5-carboxylate reductase 2 (UniProt Q96C36); assay: as above
[10] = biological target: Spectrin alpha chain, non-erythrocytic 1 (UniProt Q13813); assay: as above
[11] = biological target: Myeloid-derived growth factor (UniProt Q969H8); assay: cross-linking mass spectrometry
[12] = biological target: Peptidyl-prolyl cis-trans isomerase B (UniProt P23284); assay: cross-link between two proteins; cross-linking mass spectrometry
[13] = biological target: Neutral alpha-glucosidase AB (UniProt Q14697); assay: cross-link between two proteins; co-fractionation; cross-linking mass spectrometry
[14] = biological target: AP-1 complex subunit mu-1 (UniProt Q9BXS5); assay: co-fractionation; cross-linking mass spectrometry
14-3-3 protein epsilon = 14-3-3 protein epsilon (UniProt P62258); assay: cross-link between two proteins; cross-linking mass spectrometry
14-3-3 protein gamma = 14-3-3 protein gamma (UniProt P61981); assay: as above
14-3-3 protein eta = 14-3-3 protein eta (UniProt P68510); assay: as above
14-3-3 protein theta = 14-3-3 protein theta (UniProt P68254); assay: as above
[15] = biological target: ATP synthase F(0) complex subunit e, mitochondrial (UniProt P56385); assay: as above
[16] = biological target: ATP synthase peripheral stalk subunit b, mitochondrial (UniProt P24539); assay: co-fractionation; co-fractionation; cross-linking mass spectrometry
[17] = biological target: Cytochrome c oxidase subunit 4 isoform 1, mitochondrial (UniProt P13073); assay: cross-link between two proteins; affinity purification or IP with mass spectrometry; cross-linking mass spectrometry
[18] = biological target: ATP synthase F(1) complex subunit alpha, mitochondrial (UniProt P25705); assay: cross-link between two proteins; cross-linking mass spectrometry
[19] = biological target: ATP synthase F(1) complex subunit epsilon, mitochondrial (UniProt P56381); assay: as above
[20] = biological target: ATPase inhibitor, mitochondrial (UniProt Q9UII2); assay: as above
Frataxin, mitochondrial = Frataxin, mitochondrial (UniProt Q16595); assay: as above
[21] = biological target: Trifunctional enzyme subunit beta, mitochondrial (UniProt P55084); assay: as above
[22] = biological target: ATP synthase peripheral stalk subunit OSCP, mitochondrial (UniProt P48047); assay: as above
[23] = biological target: NAD kinase 2, mitochondrial (UniProt Q4G0N4); assay: co-fractionation; co-fractionation; cross-linking mass spectrometry
[24] = biological target: Aldehyde dehydrogenase, mitochondrial (UniProt P05091); assay: cross-link between two proteins; cross-linking mass spectrometry
[25] = biological target: NADH-ubiquinone oxidoreductase 75 kDa subunit, mitochondrial (UniProt P28331); assay: as above
[26] = biological target: Cytochrome b-c1 complex subunit 7 (UniProt P14927); assay: as above
[27] = biological target: Cytochrome b-c1 complex subunit Rieske, mitochondrial (UniProt P47985); assay: co-fractionation; co-fractionation; cross-linking mass spectrometry
Cytochrome b-c1 complex subunit Rieske, mitochondrial, sequence (P47985 whole entry, one chain of several): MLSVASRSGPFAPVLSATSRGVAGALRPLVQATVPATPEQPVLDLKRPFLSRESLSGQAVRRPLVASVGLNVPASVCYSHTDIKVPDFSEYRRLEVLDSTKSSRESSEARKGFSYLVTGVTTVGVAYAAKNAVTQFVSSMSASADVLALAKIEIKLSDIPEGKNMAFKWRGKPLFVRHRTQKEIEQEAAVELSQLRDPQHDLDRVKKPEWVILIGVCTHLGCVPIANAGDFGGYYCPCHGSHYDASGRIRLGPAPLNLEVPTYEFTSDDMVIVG

Complement component 1 Q subcomponent-binding protein, mitochondrial, sequence (Q07021 whole entry): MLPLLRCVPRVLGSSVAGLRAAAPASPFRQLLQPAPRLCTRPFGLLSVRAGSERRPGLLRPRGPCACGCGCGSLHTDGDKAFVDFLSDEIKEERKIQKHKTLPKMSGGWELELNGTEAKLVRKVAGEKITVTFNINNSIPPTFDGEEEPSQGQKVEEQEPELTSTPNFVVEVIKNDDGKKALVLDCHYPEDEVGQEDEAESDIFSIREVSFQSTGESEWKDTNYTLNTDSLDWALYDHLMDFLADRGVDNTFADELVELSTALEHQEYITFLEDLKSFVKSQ
ATP synthase F(1) complex subunit alpha, mitochondrial, sequence (P25705 whole entry, one chain of several): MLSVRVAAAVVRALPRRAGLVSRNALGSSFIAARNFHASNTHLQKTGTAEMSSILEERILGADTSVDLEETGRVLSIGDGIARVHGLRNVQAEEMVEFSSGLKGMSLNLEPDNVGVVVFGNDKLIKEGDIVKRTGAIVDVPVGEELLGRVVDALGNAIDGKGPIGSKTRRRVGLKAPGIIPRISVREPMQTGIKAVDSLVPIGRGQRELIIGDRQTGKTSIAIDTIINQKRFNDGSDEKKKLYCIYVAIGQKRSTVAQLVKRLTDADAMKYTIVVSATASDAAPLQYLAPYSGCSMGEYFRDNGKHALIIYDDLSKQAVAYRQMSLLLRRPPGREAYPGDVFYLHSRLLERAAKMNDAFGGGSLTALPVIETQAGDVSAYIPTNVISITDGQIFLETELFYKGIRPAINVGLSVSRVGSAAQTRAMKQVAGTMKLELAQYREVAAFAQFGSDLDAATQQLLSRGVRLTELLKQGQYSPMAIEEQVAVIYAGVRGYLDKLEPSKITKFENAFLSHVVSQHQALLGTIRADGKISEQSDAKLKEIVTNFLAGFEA
14-3-3 protein theta, sequence (P68254 whole entry): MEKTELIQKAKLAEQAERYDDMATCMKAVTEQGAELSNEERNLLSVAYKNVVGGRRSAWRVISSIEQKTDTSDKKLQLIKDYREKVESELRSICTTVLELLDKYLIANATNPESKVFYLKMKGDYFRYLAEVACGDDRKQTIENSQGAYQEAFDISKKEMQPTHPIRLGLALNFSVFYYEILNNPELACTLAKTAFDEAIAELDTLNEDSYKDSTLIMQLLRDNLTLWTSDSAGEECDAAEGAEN
Peptidyl-prolyl cis-trans isomerase B, sequence (P23284 whole entry): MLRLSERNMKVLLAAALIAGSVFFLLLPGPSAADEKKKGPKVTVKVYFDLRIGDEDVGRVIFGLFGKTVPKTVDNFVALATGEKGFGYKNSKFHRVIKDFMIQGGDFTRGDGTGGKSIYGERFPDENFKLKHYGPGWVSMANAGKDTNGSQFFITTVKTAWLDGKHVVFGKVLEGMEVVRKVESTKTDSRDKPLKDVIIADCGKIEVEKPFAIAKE
Trifunctional enzyme subunit beta, mitochondrial, sequence (P55084 whole entry): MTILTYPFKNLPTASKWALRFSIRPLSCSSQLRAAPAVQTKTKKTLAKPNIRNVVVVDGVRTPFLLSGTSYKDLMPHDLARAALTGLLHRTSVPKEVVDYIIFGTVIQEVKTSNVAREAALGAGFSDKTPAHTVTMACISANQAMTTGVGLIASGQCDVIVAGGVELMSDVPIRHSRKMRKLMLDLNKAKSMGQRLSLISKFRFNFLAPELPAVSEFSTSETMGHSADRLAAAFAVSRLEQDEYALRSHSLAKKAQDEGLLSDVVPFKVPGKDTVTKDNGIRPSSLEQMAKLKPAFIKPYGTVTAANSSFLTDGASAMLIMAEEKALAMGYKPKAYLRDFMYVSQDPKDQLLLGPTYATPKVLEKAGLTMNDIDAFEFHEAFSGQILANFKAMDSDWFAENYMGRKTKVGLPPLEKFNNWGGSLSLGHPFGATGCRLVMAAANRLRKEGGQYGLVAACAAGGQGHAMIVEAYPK
AP-1 complex subunit mu-1, sequence (Q9BXS5 whole entry, one chain of several): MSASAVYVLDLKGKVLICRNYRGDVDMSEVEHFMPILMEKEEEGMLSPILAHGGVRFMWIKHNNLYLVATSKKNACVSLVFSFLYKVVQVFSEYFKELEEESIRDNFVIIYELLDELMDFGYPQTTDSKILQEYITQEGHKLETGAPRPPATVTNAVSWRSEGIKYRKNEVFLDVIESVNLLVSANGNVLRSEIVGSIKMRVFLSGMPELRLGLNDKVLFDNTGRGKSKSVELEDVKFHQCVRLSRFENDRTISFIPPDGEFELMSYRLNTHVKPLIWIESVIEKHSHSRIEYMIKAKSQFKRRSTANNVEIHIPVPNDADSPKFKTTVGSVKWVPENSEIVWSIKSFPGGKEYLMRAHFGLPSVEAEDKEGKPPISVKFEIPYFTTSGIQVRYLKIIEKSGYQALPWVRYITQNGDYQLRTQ
14-3-3 protein eta, sequence (P68510 whole entry): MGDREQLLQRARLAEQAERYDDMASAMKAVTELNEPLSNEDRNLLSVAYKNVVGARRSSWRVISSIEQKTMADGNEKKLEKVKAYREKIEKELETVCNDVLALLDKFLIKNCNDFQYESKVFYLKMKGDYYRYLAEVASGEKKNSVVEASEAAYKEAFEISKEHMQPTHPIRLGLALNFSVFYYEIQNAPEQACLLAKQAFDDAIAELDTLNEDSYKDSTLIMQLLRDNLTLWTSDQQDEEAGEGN
Cytochrome b-c1 complex subunit 7, sequence (P14927 whole entry, one chain of several): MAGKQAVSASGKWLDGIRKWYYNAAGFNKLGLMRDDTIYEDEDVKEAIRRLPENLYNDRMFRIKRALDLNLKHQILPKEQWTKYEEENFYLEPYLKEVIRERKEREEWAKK
Methylcrotonoyl-CoA carboxylase beta chain, mitochondrial, sequence (Q9HCC0 whole entry): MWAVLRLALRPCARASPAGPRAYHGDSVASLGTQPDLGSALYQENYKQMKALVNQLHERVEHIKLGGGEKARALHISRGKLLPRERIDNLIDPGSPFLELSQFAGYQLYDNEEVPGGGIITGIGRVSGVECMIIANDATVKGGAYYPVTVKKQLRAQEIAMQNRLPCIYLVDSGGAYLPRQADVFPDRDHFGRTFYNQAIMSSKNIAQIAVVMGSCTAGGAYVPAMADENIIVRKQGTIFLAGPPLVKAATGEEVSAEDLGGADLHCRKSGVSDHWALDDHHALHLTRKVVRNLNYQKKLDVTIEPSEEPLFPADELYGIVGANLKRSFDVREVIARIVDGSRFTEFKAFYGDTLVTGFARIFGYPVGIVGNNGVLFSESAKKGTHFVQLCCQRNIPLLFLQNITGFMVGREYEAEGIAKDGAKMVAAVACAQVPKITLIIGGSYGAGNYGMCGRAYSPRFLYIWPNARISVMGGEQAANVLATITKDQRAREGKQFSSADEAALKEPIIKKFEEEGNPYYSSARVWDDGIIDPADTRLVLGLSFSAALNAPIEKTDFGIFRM
Mitochondrial 10-formyltetrahydrofolate dehydrogenase, sequence (Q3SY69 whole entry): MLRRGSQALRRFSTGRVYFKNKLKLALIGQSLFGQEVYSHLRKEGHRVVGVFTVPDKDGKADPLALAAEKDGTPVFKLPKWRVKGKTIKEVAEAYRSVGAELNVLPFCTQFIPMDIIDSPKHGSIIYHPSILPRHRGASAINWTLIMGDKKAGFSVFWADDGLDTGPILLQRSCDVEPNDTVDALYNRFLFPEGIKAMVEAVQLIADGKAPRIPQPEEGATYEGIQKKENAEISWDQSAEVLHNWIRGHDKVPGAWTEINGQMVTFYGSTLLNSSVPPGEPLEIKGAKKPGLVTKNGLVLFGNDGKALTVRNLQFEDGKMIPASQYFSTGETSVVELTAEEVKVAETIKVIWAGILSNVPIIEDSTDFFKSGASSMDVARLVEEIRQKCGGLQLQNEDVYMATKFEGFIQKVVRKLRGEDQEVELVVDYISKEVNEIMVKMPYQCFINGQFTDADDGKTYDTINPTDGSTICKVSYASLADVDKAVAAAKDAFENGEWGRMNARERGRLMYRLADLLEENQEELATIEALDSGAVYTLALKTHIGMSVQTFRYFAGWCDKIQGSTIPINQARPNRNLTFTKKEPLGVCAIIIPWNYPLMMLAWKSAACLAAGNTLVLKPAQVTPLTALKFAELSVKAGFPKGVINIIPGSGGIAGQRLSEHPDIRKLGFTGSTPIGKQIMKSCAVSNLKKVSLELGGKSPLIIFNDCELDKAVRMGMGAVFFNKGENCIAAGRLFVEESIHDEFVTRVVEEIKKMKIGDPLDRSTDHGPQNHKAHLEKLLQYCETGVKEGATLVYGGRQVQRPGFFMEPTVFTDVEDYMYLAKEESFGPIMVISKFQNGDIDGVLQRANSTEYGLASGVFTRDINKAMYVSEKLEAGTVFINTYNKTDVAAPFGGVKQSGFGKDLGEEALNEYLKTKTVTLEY
ATP synthase peripheral stalk subunit OSCP, mitochondrial, sequence (P48047 whole entry): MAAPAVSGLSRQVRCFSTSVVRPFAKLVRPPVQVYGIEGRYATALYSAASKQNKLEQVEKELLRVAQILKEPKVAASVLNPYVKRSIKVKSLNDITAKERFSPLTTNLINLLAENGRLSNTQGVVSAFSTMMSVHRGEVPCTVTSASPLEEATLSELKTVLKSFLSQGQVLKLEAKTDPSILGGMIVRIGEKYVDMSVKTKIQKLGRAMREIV
14-3-3 protein epsilon, sequence (P62258 whole entry): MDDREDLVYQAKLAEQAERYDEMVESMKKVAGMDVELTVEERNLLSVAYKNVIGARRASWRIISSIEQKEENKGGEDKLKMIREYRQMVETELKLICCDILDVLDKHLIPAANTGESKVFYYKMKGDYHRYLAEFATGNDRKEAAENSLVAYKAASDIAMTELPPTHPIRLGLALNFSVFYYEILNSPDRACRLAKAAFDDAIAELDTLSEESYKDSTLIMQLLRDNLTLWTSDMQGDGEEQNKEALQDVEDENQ
ATP synthase F(1) complex subunit epsilon, mitochondrial, sequence (P56381 whole entry, one chain of several): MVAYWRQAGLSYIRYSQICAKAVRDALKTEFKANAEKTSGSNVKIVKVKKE

Dolichyl-diphosphooligosaccharide--protein glycosyltransferase subunit 1, P04843
listed as a hit [1]: yes | listed as a hit [2]: yes

Stress-70 protein, mitochondrial, P38646
listed as a hit [3]: yes | listed as a hit [4]: yes | listed as a hit [5]: yes | listed as a hit [6]: yes | listed as a hit [7]: yes | listed as a hit [8]: yes | listed as a hit [9]: yes | listed as a hit [10]: yes

Glucosidase 2 subunit beta, P14314
listed as a hit [11]: yes | listed as a hit [12]: yes | listed as a hit [13]: yes

AP-1 complex subunit beta-1, Q10567
listed as a hit [14]: yes

14-3-3 protein theta, P27348
listed as a hit (14-3-3 protein epsilon): yes | listed as a hit (14-3-3 protein gamma): yes

14-3-3 protein zeta/delta, P63101
listed as a hit (14-3-3 protein eta): yes | listed as a hit (14-3-3 protein theta): yes

ATP synthase F(0) complex subunit g, mitochondrial, O75964
listed as a hit [15]: yes | listed as a hit [16]: yes | listed as a hit [17]: yes

NADPH:adrenodoxin oxidoreductase, mitochondrial, P22570
listed as a hit [18]: yes | listed as a hit [5]: yes

ATP synthase F(1) complex subunit alpha, mitochondrial, P25705
listed as a hit [19]: yes | listed as a hit [20]: yes | listed as a hit (Frataxin, mitochondrial): yes | listed as a hit [21]: yes

Citrate synthase, mitochondrial, O75390
listed as a hit [22]: yes | listed as a hit [23]: yes

Aspartate aminotransferase, mitochondrial, P00505
listed as a hit [24]: yes | listed as a hit [25]: yes

Cytochrome b-c1 complex subunit 8, O14949
listed as a hit [26]: yes | listed as a hit [27]: yes
